Assay results taken from PubChem BioAssay (NCATS).
Records with an inconclusive call do not appear. Activity calls are given as the source filed them. Unless noted, the call rests on the fitted dose curve; in most records, active means well fitted curve in the direction sought with a large enough effect; inconclusive means small, poorly fitted or top-dose-only effect, or another doubt; inactive means no such curve, though single readings can be large; an effect the other way counts as inactive or inconclusive.

How the values were obtained:
[1] = AP1 Signaling Pathway (AID 357; active means well fitted curve in either direction with a large enough effect, not every such curve was filed as active;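 further: ME-180 reporter cells stimulated with EGF at its EC50 level; on the % scale 0 is the no-effect control and ±100 the full control effect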); settings: ME-180 AP-1-bla reporter, EGF-induced, beta-lactamase ratio, 5 h; at 38 µM (top of the series)
Method in brief: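 AP-1-bla ME-180 cells, Opti-MEM + 0.5% dialyzed FBS, plated overnight 37 °C. Cpd titration + EC50 EGF, 5 h 37 °C. CCF4 2.5 h RT; ex 405, em 460/530 ratio → %activity, AC50.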

[2] = target: Cytochrome P450 1A2 (Homo sapiens) (UniProt P05177); assay: p450-cyp1a2 (AID 410; calls by dose curve;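 further: -100% = full effect of reference inhibitor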); settings: recombinant CYP1A2, luciferin-ME demethylation, luminescence; series mostly up to 57 µM
Method in brief: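 Luminescent demethylation readout: Luciferin-ME (100uM, equal to Km) turned over by 20nM CYP1A2 for 60 min at room temperature after NADPH regeneration addition, following 10 min compound preincubation. Normalization used 57 uM furafylline as full inhibition.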

[3] = NFAT Signaling Pathway (AID 444; active means well fitted curve in either direction with a large enough effect, not every such curve was filed as active;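 further: carbachol stimulus at about its EC50 of 1 µM final; on the % scale 0 is the no-effect control and ±100 the full control effect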); settings: Jurkat NFAT-bla M1, carbachol, beta-lactamase ratio, 5 h; at 38 µM (top of the series)
Method in brief: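 Read-out: CCF4 FRET ratio (460 nm/530 nm) after 1 h RT dye loading, used for %activity and AC50 from titration series. Cells: Jurkat NFAT-β-lactamase/M1 line, treated with compound plus 1 uM carbachol for 5 h, 37 °C.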

[4] = Stat Signaling Pathway (AID 446; active means well fitted curve in either direction with a large enough effect, not every such curve was filed as active;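 further: ME-180 cervical cancer cells given 40 pM IL-6 alongside compound; SIE-controlled beta-lactamase reporter measured as 460/530 nm FRET emission ratio; on the % scale 0 is the no-effect control and ±100 the full control effect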); settings: ME-180 (cervical carcinoma) SIE beta-lactamase reporter, IL-6 stimulated, 5 h; at 38 µM (top of the series)
Method in brief: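 Emission at 460 and 530 nm (excitation 405 nm) reports SIE-controlled beta-lactamase in ME-180 cells. Cells received compound with 40 pM IL-6 for 5 hrs at 37 C; data scaled between 300 pM IL-6 and 125 nM JAK-inhibitor controls.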

[5] = target: Glucocorticoid receptor (Homo sapiens) (UniProt P04150); assay: GR-GFP Redistribution (AID 450;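 active means compounds whose dose series gives a full or clear partial fitted curve of increased nuclear translocation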; further: potency means the concentration at half of the fitted maximal effect); settings: U2OS GR-GFP nuclear translocation, laser cytometry, 2 h
[6] = target: Glucocorticoid receptor (Homo sapiens) (UniProt P04150); assay: GR-EFC Redistribution (AID 451; calls by dose curve; further: potency means the concentration at half of the fitted maximal effect); settings: CHO-K1 GR-EFC translocation, beta-gal luminescence, 2 h
Method in brief: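 Translocation of GR-ED fusion to nuclear EA restores b-gal, read by luminescence after 1 h room-temperature detection. Engineered CHO-K1 biosensor cells, 1,000/well, exposed 2 h at 37 C to titrations up to 46 uM final.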

[7] = target: Mitogen-activated protein kinase 10 (Mus musculus) (UniProt Q61831); assay: JNK3 AlphaScreen Assay (AID 530; active means well fitted curve in either direction with a large enough effect, not every such curve was filed as active;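 further: kinase came from lysate of stimulated human HepG2 cells; signal reports phosphorylation of biotinylated GST-cJun 1-79 at Ser73 with 10 µM ATP; on the % scale 0 is the no-effect control and ±100 the full control effect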); settings: JNK3 lysate, c-Jun phosphorylation; series mostly up to 57.1 µM
Method in brief: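 qHTS titrations with 15 min compound pre-incubation before adding ATP (10 uM final). Read-out: AlphaScreen of Ser73-phosphorylated biotin-GST-cJun using HepG2 lysate JNK3 activated by IL-1β and TNFα.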

[8] = target: 3',5'-cyclic-AMP phosphodiesterase 4B (Homo sapiens) (UniProt Q07343); assay: qHTS Assay for Inhibitors of PDE-IV (AID 607; active means well fitted activation curve with a large enough effect in the main read-out, with a control signal flat, not every such curve was filed as active; further: % of control where 0% means no effect); settings: HEK293 ACTOne CNG channel cells, membrane potential fluorescence; series mostly up to 22.9 µM
Method in brief: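 The readout is membrane depolarisation from a cAMP-sensing CNG channel, detected with a potential dye at ex 535/em 590. Cells were HEK293-derived (endogenous PDE-IV) at 1000 cells/well, titrated up to 22.9 uM final.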

[9] = target: Guanine nucleotide-binding protein G(i) subunit alpha-1 (Homo sapiens) (UniProt P63096); assay: qHTS Assay for Inhibitors of RGS12 GoLoco Motif Activity (Green Fluorophore) (AID 879); settings: Galphai1/FITC-RGS12 GoLoco peptide, fluorescence polarization; series mostly up to 57.1 µM;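 further: 0% = labeled peptide with Gαi1 and full inhibition = labeled peptide alone without protein; negative values mean loss of peptide binding seen as reduced polarization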
Method in brief: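 A drop in FITC polarization marked displacement of the FITC-tagged RGS12 GoLoco peptide (10 nM) from Gαi1 (50 nM). Compounds were incubated 10 min at room temperature in Tris pH 7.5 buffer containing 150 mM NaCl, 0.1 mM GDP and 0.05% NP40; unlabeled peptide titration served as control.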

[10] = target: Cytochrome P450 3A4 (Homo sapiens) (UniProt P08684); assay: qHTS Assay for Activators of Cytochrome P450 3A4 (AID 885); settings: recombinant CYP3A4, Luciferin-PPXE luminescence, 60 min; series mostly up to 57.1 µM; further: nearly all actives have a fitted effect of over 65% in size
Method in brief: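 Activators are scored by enhanced luminescence from CYP3A4 conversion of luciferin-PPXE (25uM, equal to KM) to luciferin, after 60 min at RT with an NADPH-regenerating system.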

[11] = qHTS Assay for Identification of Small Molecule Agonists for Thrombopoietin (TPO) Signaling Pathway (AID 917); settings: TPO signaling pathway reporter cells, agonist qHTS, stimulated with TPO at its EC50; series mostly up to 38.5 µM; further: on the % scale 0 is the no-effect control and ±100 the full control effect
Method in brief: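 Quantitative HTS for pathway activators: compounds were pin-transferred onto IL-3-starved Ba/F3 cells expressing human TPO receptor, TPO was added at its EC50 (26 pM final), and after 24 hrs at 37 C reporter luciferase was measured.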

[12] = target: Muscarinic acetylcholine receptor M1 (Rattus norvegicus) (UniProt P08482); assay: qHTS Assay for Antagonists of Acetylcholine Muscarinic M1 Receptor: Kinetic Measurement of Intracellular Calcium Response (AID 943); settings: M1-expressing cells, kinetic intracellular calcium fluorescence; series mostly up to 35.3 µM;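 further: Fluo-4 calcium signal as peak divided by basal fluorescence over 4 min; nearly all actives have a fitted effect of over 75% in size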
Method in brief: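 Antagonism measured as reduction of carbachol-evoked (EC80, 100 nM final) calcium flux in rat M1-CHO cells after 10 min compound exposure. Fluo-4 signal read kinetically; ratio of maximal to basal fluorescence.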

[13] = target: Muscarinic acetylcholine receptor M1 (Rattus norvegicus) (UniProt P08482); assay: qHTS Assay for Antagonists of Acetylcholine Muscarinic M1 Receptor: Measurement of IP-One Response (AID 944); settings: CHO-M1 cells, IP-One HTRF, antagonist mode; series mostly up to 46.1 µM; further: nearly all actives have a fitted effect of over 75% in size
Method in brief: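 IP1 accumulation measured via TR-FRET between d2-IP1 and Eu-cryptate anti-IP1 antibody after carbachol (200 nM, EC80) stimulation for 30 min; rat M1-transfected CHO cells received compound 10 min before agonist.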

[14] = target: Pyruvate kinase (Leishmania mexicana) (UniProt Q27686); assay: qHTS Validation Assay for Inhibitors of Leishmania Mexicana Pyruvate Kinase (AID 945);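 further: 0% = DMSO only neutral control wells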; settings: purified L. mexicana pyruvate kinase, enzyme activity, E451W mutant enzyme; series mostly up to 57.5 µM
Method in brief: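 Luminescent ATP detection (PKLight) after a 1 h room-temperature reaction of 0.2 nM LmPYK E451W mutant with 0.5 mM PEP and 0.1 mM ADP at pH 7.2. Activity is normalized to DMSO-only control wells.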

[15] = target: Pyruvate kinase PKM (Homo sapiens) (UniProt P14618); assay: qHTS Assay for Activators of Human Muscle Pyruvate Kinase (AID 954; active means well fitted curve in the direction sought with a large enough effect, not every such curve was filed as active;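 further: 0% = uninhibited enzyme and -100% = no enzyme or full thiadiazolimine inhibition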); settings: purified human muscle pyruvate kinase, luciferase-coupled luminescence, 1 h; series mostly up to 57.5 µM
Method in brief: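 PKM2, human, >95% pure, 0.1 nM; PEP 0.5 mM (Km), ADP 0.1 mM; 50 mM imidazole pH 7.2, 50 mM KCl, 0.01% Tween 20, 0.05% BSA; 1 h RT; luciferase luminescence readout.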

[16] = target: Alpha-galactosidase A (Homo sapiens) (UniProt P06280); assay: Counterscreen for Glucocerebrosidase Inhibitors: qHTS Assay for Human alpha-Galactosidase at pH 4.5 (AID 992); settings: purified enzyme, fluorogenic substrate; series mostly up to 76.9 µM; further: 0% is about no effect
Method in brief: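 Fluorogenic 4-MU alpha-D-galactoside (80 uM) hydrolysis, 2 nM enzyme, pH 4.5 citrate buffer + 0.005% Tween-20; 20 min RT; NaOH/glycine pH 10 stop; Ex365/Em440. Compounds titrated 0.7 nM–77 uM; Hill-equation AC50.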

[17] = target: alpha-glucosidase (Oryza sativa, rice) (UniProt Q653V4); assay: Counterscreen for Glucocerebrosidase Inhibitors: qHTS Assay for Rice alpha-Glucosidase at pH 5.0 (AID 997); settings: rice alpha-glucosidase enzyme activity; series mostly up to 76.9 µM;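 further: 0% = full activity with enzyme and -100% = basal without enzyme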
Method in brief: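 Endpoint fluorogenic assay at pH 5.0: compounds (0.7 nM to 77 uM) titrated against 4 nM rice enzyme and 400 uM 4-MU-alpha-glucoside for 20 min at room temperature; NaOH/glycine stop, read ex 365/em 440 nm, Hill-fitted AC50.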

[18] = Validation of Assay for Modulators of Lamin A Splicing (AID 1459; active means well fitted curve in the direction sought with a large enough effect in the signal ratio; the % refers to the signal ratio;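 further: cells exposed to compound for two days before reading; 0% is about no effect; ratio rise marks activators and ratio drop marks inhibitors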); settings: Lamin A splicing dual RFP/GFP fluorescence reporter; series mostly up to 9.22 µM
Method in brief: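 Splicing correction is reported by an EGFP-containing lamin A minigene in stably transfected S3 HeLa cells, while DsRed2 controls for viability and nonspecific signal. Cells are exposed to compounds for 48 hrs before the GFP over RFP ratio is taken.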

[19] = Counterscreen for APE1 Inhibitors: Fluorescent Dye Displacement Validation Assay (AID 1707); settings: fluorescent dye displacement from DNA; series mostly up to 57.1 µM;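 further: plate controls were ThO with dsDNA and no compound for no effect and ThO without dsDNA for full effect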
Method in brief: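 Endpoint fluorescence read at 480 nm excitation / 540 nm emission; DNA-binding compounds lower signal by displacing 250 nM Thiazole Orange from 50 nM dsDNA containing a tetrahydrofuran abasic site, Tris-HCl pH7.5 buffer with NaCl and MgCl2.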

[20] = target: Endonuclease 4 (Escherichia coli (strain K12)) (UniProt P0A6C1); assay: Counterscreen for APE1 Inhibitors: qHTS Validation Assay for Inhibitors of Endonuclease IV (AID 1708); further: on the % scale 0 is the no-effect control and ±100 the full control effect; settings: E. coli endonuclease IV, DNA cleavage fluorescence; series mostly up to 57.1 µM
Method in brief: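 Incision of a double-stranded 50 nM TAMRA/BHQ-2 abasic substrate was followed kinetically (525/598 nm, reads every 60 s) after 15 min enzyme–compound preincubation with 2 nM EndoIV in pH 7.5 Tris buffer with MgCl2, DTT and Tween-20; concentration-response format.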

Sequence of Glucocorticoid receptor (Homo sapiens) (P04150 whole entry, looked up, the tested form may be a part): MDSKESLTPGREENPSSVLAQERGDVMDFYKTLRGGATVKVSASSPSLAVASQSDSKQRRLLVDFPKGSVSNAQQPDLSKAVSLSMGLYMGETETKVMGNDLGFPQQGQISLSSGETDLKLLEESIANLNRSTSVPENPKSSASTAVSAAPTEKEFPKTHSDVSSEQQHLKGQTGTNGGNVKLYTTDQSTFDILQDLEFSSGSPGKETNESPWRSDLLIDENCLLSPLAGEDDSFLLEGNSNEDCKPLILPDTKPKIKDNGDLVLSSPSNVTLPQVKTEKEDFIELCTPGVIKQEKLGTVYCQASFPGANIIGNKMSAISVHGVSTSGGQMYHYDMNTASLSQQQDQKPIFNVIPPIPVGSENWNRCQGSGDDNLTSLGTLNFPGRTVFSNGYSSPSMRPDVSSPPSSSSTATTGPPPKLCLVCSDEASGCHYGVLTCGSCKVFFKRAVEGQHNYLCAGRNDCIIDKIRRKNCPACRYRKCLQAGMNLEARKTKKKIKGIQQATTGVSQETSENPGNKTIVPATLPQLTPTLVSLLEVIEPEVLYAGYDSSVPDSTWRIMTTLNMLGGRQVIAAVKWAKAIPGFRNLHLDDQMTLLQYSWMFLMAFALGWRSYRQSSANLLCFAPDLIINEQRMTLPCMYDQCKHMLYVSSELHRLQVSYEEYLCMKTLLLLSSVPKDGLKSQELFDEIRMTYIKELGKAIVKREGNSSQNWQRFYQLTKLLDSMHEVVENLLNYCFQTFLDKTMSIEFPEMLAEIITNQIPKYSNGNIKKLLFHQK
Sequence of 3',5'-cyclic-AMP phosphodiesterase 4B (Homo sapiens) (Q07343 whole entry, looked up): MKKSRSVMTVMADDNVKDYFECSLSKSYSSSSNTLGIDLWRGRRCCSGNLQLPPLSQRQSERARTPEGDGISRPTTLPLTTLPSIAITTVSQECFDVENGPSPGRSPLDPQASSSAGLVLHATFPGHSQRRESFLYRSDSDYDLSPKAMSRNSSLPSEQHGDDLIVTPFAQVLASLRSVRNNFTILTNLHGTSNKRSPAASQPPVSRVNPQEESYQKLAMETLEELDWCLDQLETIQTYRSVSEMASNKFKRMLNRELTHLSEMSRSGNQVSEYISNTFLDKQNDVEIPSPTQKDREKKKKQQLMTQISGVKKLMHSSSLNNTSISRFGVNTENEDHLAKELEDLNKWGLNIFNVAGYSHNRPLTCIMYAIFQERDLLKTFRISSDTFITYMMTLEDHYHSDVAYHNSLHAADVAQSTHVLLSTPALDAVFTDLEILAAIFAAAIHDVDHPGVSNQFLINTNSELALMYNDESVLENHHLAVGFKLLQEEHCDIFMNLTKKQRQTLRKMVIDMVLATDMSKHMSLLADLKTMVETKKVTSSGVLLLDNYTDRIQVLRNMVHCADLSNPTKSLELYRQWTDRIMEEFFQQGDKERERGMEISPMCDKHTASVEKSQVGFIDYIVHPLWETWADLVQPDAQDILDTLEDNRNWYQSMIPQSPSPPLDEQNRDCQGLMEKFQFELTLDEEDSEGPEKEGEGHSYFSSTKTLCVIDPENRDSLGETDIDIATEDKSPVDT
Sequence of Muscarinic acetylcholine receptor M1 (Rattus norvegicus) (P08482 whole entry, looked up): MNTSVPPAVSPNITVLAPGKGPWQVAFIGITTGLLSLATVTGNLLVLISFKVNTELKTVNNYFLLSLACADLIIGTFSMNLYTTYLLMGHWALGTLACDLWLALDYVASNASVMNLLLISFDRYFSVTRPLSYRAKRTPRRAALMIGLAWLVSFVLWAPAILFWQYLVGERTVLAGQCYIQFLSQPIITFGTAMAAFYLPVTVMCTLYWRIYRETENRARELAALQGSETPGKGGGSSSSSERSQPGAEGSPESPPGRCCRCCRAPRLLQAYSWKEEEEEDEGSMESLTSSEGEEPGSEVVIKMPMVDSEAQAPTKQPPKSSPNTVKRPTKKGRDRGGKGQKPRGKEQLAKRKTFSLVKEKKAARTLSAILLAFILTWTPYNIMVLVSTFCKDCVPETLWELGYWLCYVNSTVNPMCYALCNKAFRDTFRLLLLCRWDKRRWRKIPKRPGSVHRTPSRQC
Sequence of Cytochrome P450 1A2 (Homo sapiens) (P05177 whole entry, looked up): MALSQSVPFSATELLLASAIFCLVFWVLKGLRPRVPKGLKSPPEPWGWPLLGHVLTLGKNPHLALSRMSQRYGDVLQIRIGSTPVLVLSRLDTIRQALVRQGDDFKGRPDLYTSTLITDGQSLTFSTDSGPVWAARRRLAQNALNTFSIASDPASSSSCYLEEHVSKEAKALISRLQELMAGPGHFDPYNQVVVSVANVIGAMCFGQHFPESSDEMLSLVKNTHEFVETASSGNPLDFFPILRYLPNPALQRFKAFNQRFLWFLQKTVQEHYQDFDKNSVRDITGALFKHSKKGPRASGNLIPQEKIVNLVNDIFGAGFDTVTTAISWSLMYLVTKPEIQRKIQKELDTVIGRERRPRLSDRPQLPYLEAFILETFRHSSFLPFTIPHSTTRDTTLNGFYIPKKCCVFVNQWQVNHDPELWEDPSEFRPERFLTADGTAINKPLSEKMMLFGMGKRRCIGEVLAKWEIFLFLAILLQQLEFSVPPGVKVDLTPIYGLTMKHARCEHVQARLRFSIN
Sequence of Cytochrome P450 3A4 (Homo sapiens) (P08684 whole entry, looked up): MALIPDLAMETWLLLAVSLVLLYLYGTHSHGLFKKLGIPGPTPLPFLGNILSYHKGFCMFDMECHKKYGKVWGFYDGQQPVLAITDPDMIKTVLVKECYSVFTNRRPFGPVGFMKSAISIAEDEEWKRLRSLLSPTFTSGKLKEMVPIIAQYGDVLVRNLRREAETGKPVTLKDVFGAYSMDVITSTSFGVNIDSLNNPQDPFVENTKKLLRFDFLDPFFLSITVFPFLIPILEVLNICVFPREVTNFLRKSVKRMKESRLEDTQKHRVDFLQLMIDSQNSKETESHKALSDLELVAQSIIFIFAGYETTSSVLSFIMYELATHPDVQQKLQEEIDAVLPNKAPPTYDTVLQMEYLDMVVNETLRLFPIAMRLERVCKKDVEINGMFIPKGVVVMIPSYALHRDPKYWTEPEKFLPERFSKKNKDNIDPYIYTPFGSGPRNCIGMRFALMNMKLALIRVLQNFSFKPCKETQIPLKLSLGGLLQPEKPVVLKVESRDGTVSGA
Sequence of Pyruvate kinase (Leishmania mexicana) (Q27686 2-499 E452W): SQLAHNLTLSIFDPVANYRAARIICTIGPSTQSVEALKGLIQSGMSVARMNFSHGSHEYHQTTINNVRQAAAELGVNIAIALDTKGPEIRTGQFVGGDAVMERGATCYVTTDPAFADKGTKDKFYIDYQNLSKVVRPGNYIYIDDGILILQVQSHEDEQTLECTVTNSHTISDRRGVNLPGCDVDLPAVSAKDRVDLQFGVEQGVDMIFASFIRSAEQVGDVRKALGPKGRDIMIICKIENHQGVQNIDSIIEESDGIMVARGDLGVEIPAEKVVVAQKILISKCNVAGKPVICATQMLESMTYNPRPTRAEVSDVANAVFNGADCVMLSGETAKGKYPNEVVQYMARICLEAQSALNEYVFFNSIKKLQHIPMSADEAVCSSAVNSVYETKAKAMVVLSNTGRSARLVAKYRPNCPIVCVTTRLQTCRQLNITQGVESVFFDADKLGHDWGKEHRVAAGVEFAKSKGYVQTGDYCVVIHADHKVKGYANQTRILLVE
Sequence of Guanine nucleotide-binding protein G(i) subunit alpha-1 (Homo sapiens) (P63096 whole entry, looked up): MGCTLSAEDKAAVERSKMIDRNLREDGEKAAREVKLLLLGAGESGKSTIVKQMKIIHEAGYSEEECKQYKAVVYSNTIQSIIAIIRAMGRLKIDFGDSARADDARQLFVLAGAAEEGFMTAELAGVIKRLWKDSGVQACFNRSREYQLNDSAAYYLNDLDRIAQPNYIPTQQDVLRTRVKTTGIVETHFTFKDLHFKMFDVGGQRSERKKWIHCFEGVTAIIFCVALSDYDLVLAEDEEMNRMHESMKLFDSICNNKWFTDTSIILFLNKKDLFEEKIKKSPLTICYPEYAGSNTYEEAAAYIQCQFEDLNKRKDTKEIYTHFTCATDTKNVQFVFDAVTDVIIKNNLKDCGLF
Sequence of Alpha-galactosidase A (Homo sapiens) (P06280 whole entry, looked up): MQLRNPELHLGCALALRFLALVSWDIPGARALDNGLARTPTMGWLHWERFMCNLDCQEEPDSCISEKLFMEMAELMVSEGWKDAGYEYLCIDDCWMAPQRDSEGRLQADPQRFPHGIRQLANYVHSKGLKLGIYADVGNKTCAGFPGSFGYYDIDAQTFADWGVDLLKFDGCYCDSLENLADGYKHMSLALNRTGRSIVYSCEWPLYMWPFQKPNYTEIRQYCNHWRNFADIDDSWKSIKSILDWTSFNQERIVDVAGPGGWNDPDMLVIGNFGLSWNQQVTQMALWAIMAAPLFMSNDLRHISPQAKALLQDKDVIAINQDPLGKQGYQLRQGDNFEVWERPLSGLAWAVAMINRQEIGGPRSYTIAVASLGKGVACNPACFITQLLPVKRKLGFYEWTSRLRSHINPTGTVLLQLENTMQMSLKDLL
Sequence of Pyruvate kinase PKM (Homo sapiens) (P14618 whole entry, looked up): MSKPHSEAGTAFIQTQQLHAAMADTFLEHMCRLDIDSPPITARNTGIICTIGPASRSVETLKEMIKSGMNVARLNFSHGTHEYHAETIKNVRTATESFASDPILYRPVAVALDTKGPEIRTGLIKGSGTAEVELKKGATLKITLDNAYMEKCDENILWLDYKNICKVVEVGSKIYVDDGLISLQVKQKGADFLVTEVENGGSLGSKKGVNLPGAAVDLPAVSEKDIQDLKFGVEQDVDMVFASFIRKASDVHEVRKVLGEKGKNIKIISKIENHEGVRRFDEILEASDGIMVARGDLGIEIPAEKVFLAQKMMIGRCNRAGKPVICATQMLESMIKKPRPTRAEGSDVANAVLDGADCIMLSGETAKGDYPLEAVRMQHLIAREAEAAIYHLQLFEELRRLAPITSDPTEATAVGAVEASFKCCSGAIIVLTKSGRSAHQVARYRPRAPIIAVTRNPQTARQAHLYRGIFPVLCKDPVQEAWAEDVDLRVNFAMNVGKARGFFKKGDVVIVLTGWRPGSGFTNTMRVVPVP

COC(=O)c1c(-c2cc(OC)c(OC)c(OC)c2)c2ccnc(OCc3ncccn3)c2c(=O)n1Cc1ccnc(C)c1
inactive: activity change, negative = inhibition [1] -4.4% | Potency [2] | activity change, negative = inhibition [3] 4.39% | activity, negative = inhibition [4] -8.52% | Potency [5] > 46 µM | Potency [6] > 46 µM | Potency [7] | Potency [8] | outcome [9] | Potency [10] | Potency [11] | Potency [12] | Potency [13] | Potency [14] | outcome [15] | outcome [16] | outcome [17] | outcome [18] | Potency [19] | Potency [20]
